Results taken from PubChem BioAssay (NCATS).
Records with an inconclusive call do not appear. The source made the active and inactive calls. Calls follow the shape of the full dose curve. Bridge positions count the residues as written; N and C are the ends. Square brackets hold non-standard residues; d marks the D form. Peptide text beside a SMILES is read from it. hArg = N=C(N)NCCCC[C@H](N)C(=O)O; Mpa = O=C(O)CCS

Key:
[1] = Primary qHTS for inhibitors of SARS-S pseudo-typed particle cell entry (AID 1479145); also: nearly all actives have a fitted effect of over 45% in size
[2] = Primary qHTS for Huh7 cytotoxicity: counterscreen for inhibitors of MERS-S pseudotyped particle cell entry (AID 1479147)
[3] = Primary qHTS for inhibitors of MERS-S pseudo-typed particle cell entry (AID 1479149); also: nearly all actives have a fitted effect of over 60% in size
[4] = Primary qHTS for Vero E6 cytotoxicity: counterscreen for inhibitors of SARS-S pseudo-typed particle cell entry (AID 1479150)
% is scaled to controls: 0 for no effect and ±100 for the full control effect.

CN(CCCN1c2ccccc2CCc2ccccc21)CC(=O)c1ccc(Cl)cc1
inactive: Potency [1] | Potency [2] | Potency [3] | Potency [4]

CCCc1nc(C)c2c(=O)[nH]c(-c3cc(S(=O)(=O)N4CCN(CC)CC4)ccc3OCC)nn12
inactive: Potency [1] | Potency [2] | Potency [3] | Potency [4]

Oc1ccc(CCNCCCCCCNCCc2ccccc2)cc1O
inactive: Potency [1] | Potency [2] | Potency [3] | Potency [4]

CCN(CC)C(=O)c1cccc(C)c1
inactive: Potency [1] | Potency [2] | Potency [3] | Potency [4]

c1ccc2[nH]c(-c3cscn3)nc2c1
inactive: Potency [1] | Potency [2] | Potency [3] | Potency [4]

CC(C)C(=O)OCc1cccc(OC(=O)[C@@H]2N3C(=O)[C@@H](NC(=O)Cc4ccccc4)[C@H]3SC2(C)C)c1
inactive: Potency [1] | Potency [2] | Potency [3] | Potency [4]

C[N+]1(CC2COC(c3ccccc3)(c3ccccc3)O2)CCCCC1 (stereo not given)
inactive: Potency [1] | Potency [2] | Potency [3] | Potency [4]

N[C@@H](CSSC[C@H](N)C(=O)O)C(=O)O
inactive: outcome [1] inactive [at 0.573 µM] | activity change, negative = cytotoxicity [2] 2.73% [at 0.573 µM] | outcome [3] inactive [at 0.573 µM] | activity change, negative = cytotoxicity [4] 4.84% [at 0.573 µM]

CC[N+](CC)(CC)CCOC(=O)C(C1CCCC1)C1CCCC1
inactive: Potency [1] | Potency [2] | Potency [3] | Potency [4]

CCC(=O)Oc1ccc2c(c1)CC[C@@H]1[C@@H]2CC[C@@]2(C)[C@H]1C[C@@H](OC(=O)CC)[C@@H]2OC(=O)CC
inactive: Potency [1] | Potency [2] | Potency [3] | Potency [4]

CCN(CC)CCNC(C(=O)OCCC(C)C)c1ccccc1 (stereo not given)
inactive: Potency [1] | Potency [2] | Potency [3] | Potency [4]

CC(=O)OCC1=C(C(=O)O)N2C(=O)[C@@H](NC(=O)CSc3ccncc3)[C@H]2SC1
inactive: Potency [1] | Potency [2] | Potency [3] | Potency [4]

CCC(C(=O)OCCN1CCOC(c2ccccc2)C1C)c1ccccc1 (stereo not given)
inactive: Potency [1] | Potency [2] | Potency [3] | Potency [4]

C[N+](C)(C)CCOC(=O)CCC(=O)OCC[N+](C)(C)C
inactive: Potency [1] | Potency [2] | Potency [3] | Potency [4]

CCN(CC)C(=O)N1CCN(C)CC1
inactive: Potency [1] | Potency [2] | Potency [3] | Potency [4]

NC(=O)[C@@H]1CSSCCC(=O)N[C@@H](CCCCN=C(N)N)C(=O)NCC(=O)N[C@@H](CC(=O)O)C(=O)N[C@@H](Cc2c[nH]c3ccccc23)C(=O)N2CCC[C@H]2C(=O)N1 ([Mpa][hArg]GDWPC-NH2; disulfide 1-7)
inactive: Potency [1] | Potency [2] | Potency [3] | Potency [4]

COc1ccc(CN(CCN(C)C)c2ncccn2)cc1
inactive: Potency [1] | Potency [2] | Potency [3] | Potency [4]

C[C@H](N)C(=O)N[C@@H](C)C(=O)NC1[C@H]2CN(c3nc4c(cc3F)c(=O)c(C(=O)O)cn4-c3ccc(F)cc3F)C[C@@H]12 (stereo not given in full)
inactive: Potency [1] | Potency [2] | Potency [3] | Potency [4]

CCNC(=O)NCCCOc1cccc(CN2CCCCC2)c1
inactive: Potency [1] | Potency [2] | Potency [3] | Potency [4]

C[C@]12CC[C@@H]3c4ccc(O)cc4CC[C@H]3[C@@H]1CCC2=O
inactive: Potency [1] | Potency [2] | Potency [3] | Potency [4]

Cc1c(C)c2c(c(C)c1OC(=O)CCC(=O)OCCO)CC[C@@](C)(CCC[C@H](C)CCC[C@H](C)CCCC(C)C)O2
inactive: Potency [1] | Potency [2] | Potency [3] | Potency [4]

CN1CCCN=C1/C=C/c1cccs1
inactive: Potency [1] | Potency [2] | Potency [3] | Potency [4]

N[C@H](C(=O)O)[C@@H](O)c1ccc(O)c(O)c1
inactive: Potency [1] | Potency [2] | Potency [3] | Potency [4]

C#C[C@]1(O)CC[C@H]2[C@@H]3[C@H](C)CC4=C(CCC(=O)C4)[C@H]3CC[C@@]21C
inactive: Potency [1] | Potency [2] | Potency [3] | Potency [4]

COc1cc(OC)cc(OC)c1
inactive: Potency [1] | Potency [2] | Potency [3] | Potency [4]

Cc1nnc(C(=O)NC(C)(C)c2nc(C(=O)NCc3ccc(F)cc3)c(O)c(=O)n2C)o1
inactive: Potency [1] | Potency [2] | Potency [3] | Potency [4]

CCCNC(C)(C)COC(=O)c1ccccc1
inactive: Potency [1] | Potency [2] | Potency [3] | Potency [4]

CCN(CC)C(=O)C1CN2CCc3cc(OC)c(OC)cc3C2CC1OC(C)=O (stereo not given)
inactive: Potency [1] | Potency [2] | Potency [3] | Potency [4]

O=C(O)COC(=O)Cc1ccccc1Nc1c(Cl)cccc1Cl
inactive: Potency [1] | Potency [2] | Potency [3] | Potency [4]

C[C@@H]1C[C@H]2[C@@H]3CCC4=CC(=O)C=C[C@]4(C)[C@@]3(F)[C@@H](O)C[C@]2(C)[C@@]1(O)C(=O)COC(=O)c1ccncc1
inactive: Potency [1] | Potency [2] | Potency [3] | Potency [4]
